Data from PubChem BioAssay (NCATS).
Records with an inconclusive call do not appear. Where a call stands in place of a potency, no number is given. The source made the active and inactive calls. Calls come from the whole dose curve; as a rule, active = well fitted inhibition curve with a large enough effect; inconclusive = small, poorly fitted or top-dose-only effect; inactive = flat fitted curve, though single readings scatter.

biological target: Voltage-gated inwardly rectifying potassium channel KCNH2 (Homo sapiens) (UniProt Q12809); assay: qHTS Assay for Small Molecule Inhibitors of the Human hERG Channel Activity (AID 588834); settings: U2OS BacMam hERG, FluxOR thallium flux fluorescence; series mostly up to 46.1 µM;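 note: lower thallium flux fluorescence means stronger hERG block; nearly all actives have a fitted effect of over 50% in size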
Sequence (Q12809 whole entry, looked up): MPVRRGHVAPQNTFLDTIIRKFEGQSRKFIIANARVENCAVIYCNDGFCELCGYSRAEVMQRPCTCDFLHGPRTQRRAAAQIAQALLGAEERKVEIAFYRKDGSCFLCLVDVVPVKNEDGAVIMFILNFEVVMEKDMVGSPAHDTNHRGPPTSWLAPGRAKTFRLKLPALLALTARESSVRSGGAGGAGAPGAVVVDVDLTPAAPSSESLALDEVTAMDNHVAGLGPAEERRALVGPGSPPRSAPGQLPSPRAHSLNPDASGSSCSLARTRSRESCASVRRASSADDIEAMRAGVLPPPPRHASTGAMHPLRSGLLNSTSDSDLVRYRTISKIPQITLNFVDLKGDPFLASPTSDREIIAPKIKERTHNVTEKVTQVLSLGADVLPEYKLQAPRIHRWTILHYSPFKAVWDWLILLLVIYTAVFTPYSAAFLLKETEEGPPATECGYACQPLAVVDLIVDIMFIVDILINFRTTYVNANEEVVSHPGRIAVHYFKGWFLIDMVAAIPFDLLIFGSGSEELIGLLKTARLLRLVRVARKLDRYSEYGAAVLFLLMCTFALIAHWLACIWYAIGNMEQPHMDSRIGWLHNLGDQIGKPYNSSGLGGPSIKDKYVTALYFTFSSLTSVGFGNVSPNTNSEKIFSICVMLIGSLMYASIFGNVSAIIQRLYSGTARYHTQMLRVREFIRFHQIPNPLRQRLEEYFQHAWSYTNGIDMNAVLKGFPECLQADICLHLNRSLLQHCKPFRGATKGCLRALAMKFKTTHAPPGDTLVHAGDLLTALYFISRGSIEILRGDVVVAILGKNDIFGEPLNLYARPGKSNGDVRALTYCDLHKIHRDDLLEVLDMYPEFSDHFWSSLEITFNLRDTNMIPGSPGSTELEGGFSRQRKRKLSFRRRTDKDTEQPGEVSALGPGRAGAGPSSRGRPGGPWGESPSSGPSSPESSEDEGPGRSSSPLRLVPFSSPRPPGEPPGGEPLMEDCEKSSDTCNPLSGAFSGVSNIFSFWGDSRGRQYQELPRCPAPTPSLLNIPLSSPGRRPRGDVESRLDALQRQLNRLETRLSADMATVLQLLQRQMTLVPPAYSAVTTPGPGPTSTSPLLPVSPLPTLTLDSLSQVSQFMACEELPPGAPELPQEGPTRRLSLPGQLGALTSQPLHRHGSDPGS
Excerpt: NIH Chemical Genomics Center [NCGC]
National Institutes of Environmental Health Sciences [NIEHS]
National Toxicology Program [NTP]
We have developed a 1536-well cell-based assay for quantitative high throughput screening (qHTS) to determine in vitro hERG channel blockage as a measure of cardio toxicity with small molecules. This particular assay uses the U2OS cell line which is derived from human osteosarcoma.
NCGC Assay Protocol Summary:
HERG assay (FluxORTM thallium flux assay) was initially developed by Invitrogen/Molecular Probes, and then miniaturized into 1536-well plate in a homogeneous format by NCGC. This assay measures the activity of potassium channel using thallium dye (FluxOR) flux as surrogate measurement for potassium into the cells with a FDSS-7000 kinetic plate reader (Hamamatsu Corp., Hamamatsu City, Japan). The hERG ion channel is transduced into mammalian cells (U2OS) using a baculovirus (Bacmam) construct harboring the hERG K+ ion channel. So far we screened LOPAC1280 library (Sigma), the NTP collection of 1408 compounds, and the NCGC Pharmaceutical Collection (NPC), in which many well defined HERG blockers are present. The rank order potencies of many of these compounds are similar to that of other HERG assays (membrane potential, Rb+ flux, patch clamp, etc). This quick and homogeneous assay is also found to be sensitive, specific, and robust.
Using the FluxORTM thallium flux assay, the activity of potassium channel using thallium dye (FluxOR) flux as surrogate measurement for potassium into the cells was measured in the U2OS cell line transduced with hERG K+ ion channel using a baculovirus (Bacmam) using Opti-MEM medium (Invitrogen) containing 2% fetal calf serum (FCS, HyCone) following loading buffer addition, compound treatment for around 10 minutes and finally adding stimulation buffer. The assay was performed in black clear Kalypsys 1536-well plates. In the screen, Astemizole was used as positive controls. Library compounds were measured for their ability to cause hERG channel blockage in the cell line, as reflected by a decrease in fluorescence intensity, in a concentration-dependent manner. […] AC50 values were determined from concentration-response data modeled with the standard Hill equation.
qHTS protocol for hERG-U2OS cellular assay
[Step] [Parameter] [Value] [Description]
1. Day 1: Replace medium in 70-80% confluent T225 flask with 2.5 mL of hERG-BacMam virus plus 12.5 mL of phosphate buffered saline (PBS) (corresponding roughly to a multiplicity of infection ratio of 100 virus particles/cell)
2. Incubation: 4 hrs @ room Temperature in Dark
3. Reagent; Remove virus; wash once with 25 ml DPBS
4. Reagent; 35 ml culture medium
5. Incubation; 37 °C overnight
6. Day2: Reagent; 3 uL; 2000 U2OS cells/well
7. Time; 4 hr; 37 °C incubation
8. Loading buffer; 1 uL; 0.7X;
9. Incubation: 1hr @ RT in Dark.
12. Time; 10min; 37 °C incubation
13. Read fluorescence Intensity on FDSS for 10 Sec with 1 sec interval
14. Reagent; 1 uL; stimulation buffer
15. Read fluorescence Intensity on FDSS for 2 min with 1 sec interval
16. Detection; Fluorescence Intensity; FDSS
Potency is the fitted concentration of half-maximal effect.

**Q.** For CCCCCCCCCCCCCC(=O)OC(C)C, which Potency is on record?
**A.** inactive

**Q.** O=S(c1cc(Cl)cc(Cl)c1O)c1cc(Cl)cc(Cl)c1O was tested. Which Potency did it give?
**A.** inactive

**Q.** How did the Potency turn out when Cc1ccc(-c2ncc(Cl)cc2-c2ccc(S(C)(=O)=O)cc2)cn1 was run?
**A.** inactive

**Q.** For CCCCCCCC/C=C\CCCCCCCCN, which Potency is on record?
**A.** inactive

**Q.** With CN(C)CCOC(c1ccc(Cl)cc1)c1ccccn1 (stereo not given) as the compound, how does the Potency read?
**A.** 14.1 µM (active)

**Q.** With COc1ccc(CN(CCN(C)C)c2ncccn2)cc1 as the compound, how does the Potency read?
**A.** inactive

**Q.** For O=C1c2cccc3c2[C@H](CCC3)CN1[C@@H]1CN2CCC1CC2, which Potency is on record?
**A.** 12.6 µM (active)

**Q.** Which Potency does the source give for O=C1OC2(c3ccccc31)c1cc(Br)c(O)c(Br)c1Oc1c2cc(Br)c(O)c1Br here?
**A.** 5.62 µM (active)

**Q.** CC(=O)OCC(=O)[C@H]1CC[C@H]2[C@@H]3CCC4=CC(=O)CC[C@]4(C)[C@H]3CC[C@]12C was tested. Which Potency did it give?
**A.** inactive

**Q.** For c1ccc(-c2nc[nH]c2-c2ccccc2)cc1, which Potency is on record?
**A.** inactive

**Q.** For CC(C)(Cc1c[nH]c2ccccc12)NCC(O)COc1ccccc1C#N (stereo not given), which Potency is on record?
**A.** 2.82 µM (active)

**Q.** CCc1oc2ccccc2c1C(=O)c1cc(I)c(O)c(I)c1 was tested. Which Potency did it give?
**A.** inactive

**Q.** Which Potency does the source give for CCCCNC(=O)NS(=O)(=O)c1ccc(N)cc1 here?
**A.** inactive

**Q.** For Cc1ncc(CO)c(C=O)c1O, which Potency is on record?
**A.** inactive

**Q.** How did the Potency turn out when CC(C)Cn1cnc2c1c(=O)n(C)c(=O)n2C was run?
**A.** inactive

**Q.** Which Potency does the source give for CC(=O)Nc1ccc(OC(=O)c2ccccc2OC(C)=O)cc1 here?
**A.** inactive

**Q.** How did the Potency turn out when OC[C@H]1O[C@@H](Oc2ccc(O)cc2)[C@H](O)[C@@H](O)[C@@H]1O was run?
**A.** inactive

**Q.** COC(=O)C(c1ccccc1Cl)N1CCc2sccc2C1 (stereo not given) was tested. Which Potency did it give?
**A.** inactive

**Q.** O=C(NC1CCN(CCc2c[nH]c3ccccc23)CC1)c1ccccc1 was tested. Which Potency did it give?
**A.** 0.891 µM (active)

**Q.** Which Potency does the source give for O=C(O)c1ccc(S(=O)(=O)N(Cl)Cl)cc1 here?
**A.** inactive

**Q.** For NC(=O)c1ccccc1O, which Potency is on record?
**A.** inactive

**Q.** With Cc1c[nH]c2ccccc12 as the compound, how does the Potency read?
**A.** inactive

**Q.** With Cl/C(=C\n1cncn1)c1ccc(Cl)cc1Cl as the compound, how does the Potency read?
**A.** inactive

**Q.** With CC(CNC1CCCCC1)OC(=O)c1ccccc1 (stereo not given) as the compound, how does the Potency read?
**A.** inactive

**Q.** How did the Potency turn out when CC(C)(C)NCC(O)COc1cccc2c1C[C@H](O)[C@H](O)C2 (stereo not given in full) was run?
**A.** inactive

**Q.** How did the Potency turn out when O=C(Nc1ccc([N+](=O)[O-])cc1)Nc1ccc([N+](=O)[O-])cc1 was run?
**A.** 14.1 µM (active)

**Q.** Oc1c(Cl)cc(Cl)c(Cl)c1Cc1c(O)c(Cl)cc(Cl)c1Cl was tested. Which Potency did it give?
**A.** inactive

**Q.** For CCOCCn1c(N2CCCN(C)CC2)nc2ccccc21, which Potency is on record?
**A.** 1 µM (active)

**Q.** How did the Potency turn out when CCOc1cc(OCC)c(C(=O)CCC(=O)O)cc1OCC was run?
**A.** inactive

**Q.** COP(=O)(OC)OC(c1ccc(Cl)cc1)P(=O)(OC)OC (stereo not given) was tested. Which Potency did it give?
**A.** inactive

**Q.** With O=C(O)C(Cc1cc(I)c(O)c(I)c1)c1ccccc1 (stereo not given) as the compound, how does the Potency read?
**A.** inactive

**Q.** For C=CCN1CCc2nc(N)sc2CC1, which Potency is on record?
**A.** inactive

**Q.** With N#C/C(=C1\SCC(c2ccccc2Cl)S1)n1ccnc1 (stereo not given) as the compound, how does the Potency read?
**A.** inactive

**Q.** Which Potency does the source give for CC(C)(C)NC[C@H](O)COc1cccc2c1CCCC2=O here?
**A.** inactive

**Q.** With CCc1nn(CCCN2CCN(c3cccc(Cl)c3)CC2)c(=O)n1CCOc1ccccc1 as the compound, how does the Potency read?
**A.** 1 µM (active)

**Q.** Which Potency does the source give for CC(=O)O[C@H]1C[C@@H]2CC[C@@H]3[C@H](CC[C@@]4(C)[C@H]3C[C@H]([N+]3(C)CCCCC3)[C@@H]4OC(C)=O)[C@@]2(C)C[C@@H]1N1CCCCC1 here?
**A.** inactive

**Q.** Which Potency does the source give for CC(=O)Nc1ccc(OCC(O)CNC(C)C)cc1 (stereo not given) here?
**A.** inactive

**Q.** With O=C(O)P(=O)(O)O as the compound, how does the Potency read?
**A.** inactive

**Q.** For CC1CCc2c(N3CCC(O)CC3)c(F)cc3c(=O)c(C(=O)O)cn1c23 (stereo not given), which Potency is on record?
**A.** inactive

**Q.** With CCOC(=O)[C@H](CCc1ccccc1)N[C@@H](C)C(=O)N1[C@H](C(=O)O)C[C@@H]2CCC[C@@H]21 as the compound, how does the Potency read?
**A.** inactive
